According to ChEMBL document CHEMBL3988442, “University of Dundee, Small-Polar-MMV Screening Library” (2021):
For some of these results: Results with a measured potency or affinity are listed apart.

Columns and labels:
Parameters in all cases: scale not given: direction of the effect not stated beside the values
[1] = target: Protein translocase subunit SecA (Escherichia coli (strain K12)) (UniProt P10408); assay: Assay to Identify E. coli SecA ATPase Inhibitors; format: functional; settings: 30 µM
[2] = target: T1, Ubiquitin-activating enzyme e1, putative (Leishmania donovani (strain BPK282A1)) (UniProt E9BSI1); assay: Leishmania donovani Ubiquitin Activating Enzyme (LdE1); format: functional; settings: 30 µM
T1 sequence (whole entry): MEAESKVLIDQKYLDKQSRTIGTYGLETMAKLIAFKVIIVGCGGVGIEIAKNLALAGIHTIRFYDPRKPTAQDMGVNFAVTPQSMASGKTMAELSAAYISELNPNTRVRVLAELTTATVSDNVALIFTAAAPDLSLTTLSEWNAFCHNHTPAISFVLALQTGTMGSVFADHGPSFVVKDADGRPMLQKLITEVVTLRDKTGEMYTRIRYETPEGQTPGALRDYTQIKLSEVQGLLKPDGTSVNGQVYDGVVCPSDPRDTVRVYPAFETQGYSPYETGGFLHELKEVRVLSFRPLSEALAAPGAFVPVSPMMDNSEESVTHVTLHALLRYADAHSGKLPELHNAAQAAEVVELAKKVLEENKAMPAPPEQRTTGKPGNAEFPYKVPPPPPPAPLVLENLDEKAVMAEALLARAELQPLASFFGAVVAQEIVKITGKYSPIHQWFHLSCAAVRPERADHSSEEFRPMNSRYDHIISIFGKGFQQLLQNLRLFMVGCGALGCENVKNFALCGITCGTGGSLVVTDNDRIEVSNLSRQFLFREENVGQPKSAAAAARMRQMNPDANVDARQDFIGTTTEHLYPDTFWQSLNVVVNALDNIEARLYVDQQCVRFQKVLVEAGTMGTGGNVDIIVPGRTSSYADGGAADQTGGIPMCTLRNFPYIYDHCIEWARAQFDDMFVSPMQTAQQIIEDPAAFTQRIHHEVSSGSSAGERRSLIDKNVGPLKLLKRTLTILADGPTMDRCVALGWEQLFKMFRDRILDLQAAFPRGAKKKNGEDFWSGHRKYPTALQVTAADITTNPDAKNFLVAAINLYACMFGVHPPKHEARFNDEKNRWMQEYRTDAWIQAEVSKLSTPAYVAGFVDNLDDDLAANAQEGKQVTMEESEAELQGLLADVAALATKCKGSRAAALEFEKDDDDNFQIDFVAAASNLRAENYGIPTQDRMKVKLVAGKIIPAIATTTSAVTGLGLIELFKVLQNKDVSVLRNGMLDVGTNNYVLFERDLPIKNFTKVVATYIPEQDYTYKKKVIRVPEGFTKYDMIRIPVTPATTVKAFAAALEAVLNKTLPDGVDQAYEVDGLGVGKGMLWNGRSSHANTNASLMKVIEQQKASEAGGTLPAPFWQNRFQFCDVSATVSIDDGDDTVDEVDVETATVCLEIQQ

[3] = target: AMP-activated protein kinase, AMPK (Homo sapiens) (UniProt P54646+O43741+P54619+Q9UGJ0+Q9Y478+Q13131+Q9UGI9); assay: AMP-dependent Kinase enzyme assay. An in vitro enzyme assay that detects ADP turnover that is directly proportional to AMPK activity. This uses naive AMPK that is activated during the assay with MK-8722; format: functional; settings: 30 µM
[4] = target: Sialic acid-binding Ig-like lectin 9 (Homo sapiens) (UniProt Q9Y336); assay: Hs-Siglec9 ALPHAscreen SOP 20170721; settings: 10 µM
Trypanosoma cruzi = assay: Trypanosoma cruzi phosphomannomutase and mannose-1-phosphate guanylyltransferase assay; format: functional; settings: 10 µM
[5] = target: T2, Arginase-2, mitochondrial (Homo sapiens) (UniProt P78540); assay: in vitro enzyme assay to detect the production of urea directly proportional to the activity of Arginase II; format: functional; settings: 33.3 µM; also: in the data most compounds retested in dose-response had high values
T2 sequence (whole entry): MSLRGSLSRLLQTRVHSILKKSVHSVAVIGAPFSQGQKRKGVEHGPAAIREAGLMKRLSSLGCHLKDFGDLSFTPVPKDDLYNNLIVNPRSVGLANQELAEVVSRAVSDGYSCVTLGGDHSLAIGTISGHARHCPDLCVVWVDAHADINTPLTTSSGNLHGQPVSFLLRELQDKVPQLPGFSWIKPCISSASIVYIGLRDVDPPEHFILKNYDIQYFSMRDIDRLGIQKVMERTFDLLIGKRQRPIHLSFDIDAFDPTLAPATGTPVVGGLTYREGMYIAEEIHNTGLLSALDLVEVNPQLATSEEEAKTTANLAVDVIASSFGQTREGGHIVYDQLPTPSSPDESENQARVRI

[6] = target: T3, Proteasome subunit beta (Trypanosoma cruzi) (UniProt O96673); assay: Trypanosoma cruzi proteasome chymotrypsin-like activity (TcProtChymo) assay.; also: in the data most compounds retested in dose-response had high values; format: functional; settings: 9.37 µM
T3 sequence (whole entry): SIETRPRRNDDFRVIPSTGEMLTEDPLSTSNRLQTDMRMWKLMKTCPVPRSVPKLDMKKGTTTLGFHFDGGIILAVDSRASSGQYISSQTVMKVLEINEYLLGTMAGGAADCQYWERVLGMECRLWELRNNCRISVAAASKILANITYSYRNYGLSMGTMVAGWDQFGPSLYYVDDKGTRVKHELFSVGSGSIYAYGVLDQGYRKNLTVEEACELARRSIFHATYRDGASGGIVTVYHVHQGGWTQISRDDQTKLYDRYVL

Homo sapiens = species on record: Homo sapiens; assay: To identify inhibition of the IFN signalling (Jak-Stat) pathway via expression of an eGFP reporter gene under the control of an IFN-stimulated response element (ISRE) containing MxA promoter.; format: functional; settings: 30 µM
[7] = target: T4, Tyrosyl-tRNA synthetase, putative (Trypanosoma cruzi (strain CL Brener)) (UniProt Q4DSP6); assay: Trypanosoma cruzi tyrosyl tRNA synthetase (TcYRS) _High Tyrosine SOP; format: functional; settings: 30 µM; also: in the data most compounds retested in dose-response had high values
T4 sequence (whole entry): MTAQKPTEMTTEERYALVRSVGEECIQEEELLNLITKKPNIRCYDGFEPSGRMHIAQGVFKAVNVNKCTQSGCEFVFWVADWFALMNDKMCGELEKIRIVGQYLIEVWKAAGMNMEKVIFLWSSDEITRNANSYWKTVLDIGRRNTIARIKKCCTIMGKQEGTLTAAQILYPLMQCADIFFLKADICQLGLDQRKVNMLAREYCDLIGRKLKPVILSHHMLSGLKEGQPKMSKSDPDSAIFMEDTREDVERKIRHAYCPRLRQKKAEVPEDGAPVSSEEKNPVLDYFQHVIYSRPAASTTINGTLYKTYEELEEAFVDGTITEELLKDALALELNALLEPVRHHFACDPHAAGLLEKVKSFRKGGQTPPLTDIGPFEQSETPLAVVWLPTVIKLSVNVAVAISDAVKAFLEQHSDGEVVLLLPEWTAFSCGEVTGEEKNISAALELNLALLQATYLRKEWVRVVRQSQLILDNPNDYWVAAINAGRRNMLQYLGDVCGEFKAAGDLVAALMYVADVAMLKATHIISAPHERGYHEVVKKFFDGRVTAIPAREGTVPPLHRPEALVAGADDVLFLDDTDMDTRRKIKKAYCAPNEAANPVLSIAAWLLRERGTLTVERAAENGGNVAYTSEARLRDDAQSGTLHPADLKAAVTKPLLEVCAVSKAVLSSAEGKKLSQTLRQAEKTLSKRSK

[8] = target: T4, Tyrosyl-tRNA synthetase, putative (Trypanosoma cruzi (strain CL Brener)); assay: Trypanosoma cruzi tyrosyl tRNA synthetase (TcYRS) SOP; format: functional; settings: 30 µM
[9] = target: Chromo domain-containing protein 1 (Saccharomyces cerevisiae (strain ATCC 204508 / S288c) (Baker's yeast)) (UniProt P32657); assay: ScCHD-1 Enzyme Inhibition Assay; format: functional; settings: 30 µM; also: in the data most compounds retested in dose-response had high values
Sequence of Chromo domain-containing protein 1 (Saccharomyces cerevisiae (strain ATCC 204508 / S288c) (Baker's yeast)) (P32657 whole entry, the tested form may be a part): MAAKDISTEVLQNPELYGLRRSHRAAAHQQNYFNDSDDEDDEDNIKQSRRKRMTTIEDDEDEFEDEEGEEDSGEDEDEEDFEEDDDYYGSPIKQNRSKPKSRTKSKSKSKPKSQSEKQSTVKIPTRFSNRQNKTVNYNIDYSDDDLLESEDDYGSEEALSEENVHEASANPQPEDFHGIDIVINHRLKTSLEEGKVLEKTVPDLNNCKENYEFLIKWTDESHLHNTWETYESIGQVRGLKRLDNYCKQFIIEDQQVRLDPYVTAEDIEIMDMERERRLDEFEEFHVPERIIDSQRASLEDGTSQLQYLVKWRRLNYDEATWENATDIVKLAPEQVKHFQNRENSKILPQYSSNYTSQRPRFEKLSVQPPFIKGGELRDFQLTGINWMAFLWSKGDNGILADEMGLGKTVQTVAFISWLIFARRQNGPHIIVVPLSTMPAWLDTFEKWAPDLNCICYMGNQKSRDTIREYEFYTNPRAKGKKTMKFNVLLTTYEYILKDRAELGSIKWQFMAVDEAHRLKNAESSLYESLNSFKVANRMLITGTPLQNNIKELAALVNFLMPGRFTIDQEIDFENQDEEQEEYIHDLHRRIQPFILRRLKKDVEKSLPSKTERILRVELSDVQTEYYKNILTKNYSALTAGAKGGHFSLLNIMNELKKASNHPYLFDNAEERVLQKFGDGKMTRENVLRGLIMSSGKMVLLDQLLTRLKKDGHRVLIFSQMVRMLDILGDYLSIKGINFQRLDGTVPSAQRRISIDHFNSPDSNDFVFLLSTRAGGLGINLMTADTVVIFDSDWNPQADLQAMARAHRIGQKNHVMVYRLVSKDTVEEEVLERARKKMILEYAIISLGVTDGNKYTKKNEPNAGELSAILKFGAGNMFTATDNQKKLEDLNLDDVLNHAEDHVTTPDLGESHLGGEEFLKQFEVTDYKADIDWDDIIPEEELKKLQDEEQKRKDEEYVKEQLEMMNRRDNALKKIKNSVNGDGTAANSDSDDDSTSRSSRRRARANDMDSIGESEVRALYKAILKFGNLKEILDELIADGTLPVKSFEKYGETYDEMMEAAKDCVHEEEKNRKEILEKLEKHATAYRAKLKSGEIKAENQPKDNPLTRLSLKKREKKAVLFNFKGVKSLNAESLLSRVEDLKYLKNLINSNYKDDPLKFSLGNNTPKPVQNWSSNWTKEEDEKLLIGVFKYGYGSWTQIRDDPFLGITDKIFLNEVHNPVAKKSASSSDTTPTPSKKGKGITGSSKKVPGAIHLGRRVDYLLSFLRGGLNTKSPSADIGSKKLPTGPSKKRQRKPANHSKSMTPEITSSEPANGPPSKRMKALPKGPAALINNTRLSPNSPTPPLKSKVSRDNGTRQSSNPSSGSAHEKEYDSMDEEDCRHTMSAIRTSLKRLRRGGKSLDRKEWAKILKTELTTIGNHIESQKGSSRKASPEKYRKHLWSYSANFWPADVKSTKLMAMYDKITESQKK

Sequence of Protein translocase subunit SecA (Escherichia coli (strain K12)) (P10408 whole entry): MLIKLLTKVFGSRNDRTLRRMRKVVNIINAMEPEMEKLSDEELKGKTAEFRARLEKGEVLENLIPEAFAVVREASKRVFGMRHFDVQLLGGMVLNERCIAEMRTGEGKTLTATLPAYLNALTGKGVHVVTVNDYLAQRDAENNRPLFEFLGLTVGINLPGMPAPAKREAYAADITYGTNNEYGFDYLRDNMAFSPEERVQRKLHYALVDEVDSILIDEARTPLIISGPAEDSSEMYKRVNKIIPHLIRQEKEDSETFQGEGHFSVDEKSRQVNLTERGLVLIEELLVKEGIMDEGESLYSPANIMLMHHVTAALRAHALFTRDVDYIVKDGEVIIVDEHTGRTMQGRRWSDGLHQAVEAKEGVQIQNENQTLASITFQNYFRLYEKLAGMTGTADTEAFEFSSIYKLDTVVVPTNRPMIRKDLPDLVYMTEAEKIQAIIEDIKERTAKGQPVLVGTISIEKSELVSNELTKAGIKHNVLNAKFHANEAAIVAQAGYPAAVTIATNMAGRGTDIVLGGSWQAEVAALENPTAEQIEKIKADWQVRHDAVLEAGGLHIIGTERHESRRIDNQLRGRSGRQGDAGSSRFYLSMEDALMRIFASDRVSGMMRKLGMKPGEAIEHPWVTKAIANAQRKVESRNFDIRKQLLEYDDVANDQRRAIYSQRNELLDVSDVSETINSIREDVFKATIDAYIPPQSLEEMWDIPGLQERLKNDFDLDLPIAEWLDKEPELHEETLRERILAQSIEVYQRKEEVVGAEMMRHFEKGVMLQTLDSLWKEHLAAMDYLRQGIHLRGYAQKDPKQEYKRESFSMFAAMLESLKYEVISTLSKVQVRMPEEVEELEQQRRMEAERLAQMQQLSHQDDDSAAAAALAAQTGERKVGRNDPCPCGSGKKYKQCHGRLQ
Sequence of Sialic acid-binding Ig-like lectin 9 (Homo sapiens) (Q9Y336 whole entry): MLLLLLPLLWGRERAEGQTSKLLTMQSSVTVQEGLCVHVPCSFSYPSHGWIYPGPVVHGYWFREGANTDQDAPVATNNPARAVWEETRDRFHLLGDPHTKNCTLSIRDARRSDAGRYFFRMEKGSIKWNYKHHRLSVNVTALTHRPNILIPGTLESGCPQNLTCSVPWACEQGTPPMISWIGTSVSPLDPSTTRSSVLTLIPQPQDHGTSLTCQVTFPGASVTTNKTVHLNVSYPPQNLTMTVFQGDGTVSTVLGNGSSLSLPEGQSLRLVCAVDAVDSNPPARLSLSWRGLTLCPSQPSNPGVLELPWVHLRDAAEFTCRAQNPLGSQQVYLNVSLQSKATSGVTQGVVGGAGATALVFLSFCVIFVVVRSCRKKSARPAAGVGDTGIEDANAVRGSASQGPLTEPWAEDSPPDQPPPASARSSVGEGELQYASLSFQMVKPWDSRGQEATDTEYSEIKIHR

Row | Structure (SMILES) | Percent Effect [1] [%] | Percent Effect [2] [%] | Percent Effect [3] [%] | Percent Effect [4] [%] | Percent Effect (Trypanosoma cruzi) [%] | Percent Effect [5] [%] | Percent Effect [6] [%] | Percent Effect (Homo sapiens) [%] | Percent Effect [7] [%] | Percent Effect [8] [%] | Percent Effect [9] [%]
1 | CCc1nnc2n1CCN(C(=O)COCCc1ccccc1)C2 | -5.81 | 15.8 | -4.37 | 7.1 | -2.71 | 1.8 | 1.78 | -1.11 | 3.45 | 13.6 | -2.89
2 | O=C(NS(=O)(=O)c1cc(Cl)sc1Cl)c1cccc2c1OCCO2 | -8.74 | -11 | 3.09 | -2.91 | -6.07 | -1.36 | 13.5 | 24.9 | -22.6 | -42.5 | -4.53
3 | CNC(=O)c1cc2c(nc1NCC1CC1)CCN(S(=O)(=O)C1CC1)CC2 | -0.616 | 18.2 | 3.29 | -14.9 | -2.86 | 8.39 | 9.75 | 33.1 | -1.06 | 11.5 | -8.62
4 | CC(C)c1nc(CN2CCN(C(C)c3nc(C4CC4)no3)CC2)no1 (stereo unspecified) | -0.845 | -3.8 | 4.42 | 1.01 | -1.13 | 1.07 | 3.09 | -8.78 | 2.08 | 2.53 | 2.13
5 | CCC1CN(CC(=O)Nc2sccc2C#N)CCO1 (stereo unspecified) | -4.43 | -13.2 | -2.5 | 2.86 | 0.376 | 0 | 8.19 | -2.35 | 4.41 | 9.76 | -9.42
6 | Cn1ccnc1CN1CCN(c2ccc(C#N)cn2)CC1 | -0.525 | -67.6 | 39.5 | 9.32 | 0.464 | 1.29 | 6.64 | 7.75 | 6.93 | 15.8 | -4.02
7 | O=C1COC2(CCN(CC3CC3)CC2)CN1c1ccccc1 | -0.394 | 2.74 | -5.09 | 8.07 | 4.17 | -2 | 18.6 | -21.4 | 9.38 | 8.64 | -1.91
8 | Cc1cc(C)cc(C2(C(=O)N3CCCC(n4cncn4)C3)CC2)c1 (stereo unspecified) | -0.118 | 16.2 | 3.34 | -6.31 | -3.44 | 2.4 | 7.36 | 12.7 | 6.93 | 18.3 | -6.26
9 | CNc1nc(CNC(=O)Nc2cccc(F)c2)cs1 | -4.85 | 8.11 | -3.94 | 12.7 | -1.39 | -4.99 | 1.62 | 1.99 | 5.94 | 6.1 | 8.34
10 | COc1ccccc1OCc1cc(C(=O)N2CCN[C@H](C)C2)n[nH]1 | -4.07 | 8.11 | -4.98 | 25.9 | 4.63 | 2.38 | 27.4 | 3.54 | 1.59 | 12.2 | -8.49
11 | O=C(CCc1cscn1)N1CCCC1c1noc(C2CC2)n1 (stereo unspecified) | -5.78 | 16.2 | -11.8 | 6.15 | -1.42 | -2 | 11.3 | 6.02 | 12.3 | 16.1 | -5.15
